# S2 tox = reduces viability in counter-screen for ATXN expression inhibitors; 0.49% of 400,000 active; Potency, µM (top dose mostly 56.7 µM), actives largely listed as cytotoxic; S2 cells (HEK-293 line with an ATXN2-luciferase reporter) viability, CellTiter-Fluor protease fluorescence, 24 h; also: nearly all actives have a fitted effect of over 40% in size
# ATXN2 expr inh = reduces ATXN2 reporter expression in HEK-293 cells. HEK-293 ATXN2-luciferase reporter, luminescence, 24 h. Potency, µM (series often up to 57 µM), for the others: at the highest dose activity change, negative = inhibition, usual class: inhibitors. 0.72% of 360,000 active. AID 1745845; also: % is scaled to controls: 0 for no effect and ±100 for the full control effect; nearly all actives have a fitted effect of over 55% in size
#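 ATXN2-luciferase reporter cells (luciferase flanked by upstream and downstream ATXN2 gene portions) were treated 24 h at 37 °C with compounds at up to 57 uM. SteadyGlo luminescence gave expression; GF-AFC fluorescence gave viability.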
# Gal4-VP16 FLuc = inhibits Gal4-VP16 luciferase reporter, ROR gamma counter-screen; Drosophila S2 Gal4-VP16 UAS-luciferase, luminescence, 20 h; Potency, µM (top dose mostly 53.6 µM), for the others: at the top dose activity, negative = inhibition, usual class: inhibitors; 3.5% of 310,000 active;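 also: Gal4-VP16 expression switched on by copper sulfate through the metallothionein promoter; % is scaled to controls: 0 for no effect and ±100 for the full control effect; nearly all actives have a fitted effect of over 50% in size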
# HepG2 viability = HepG2 cytotoxicity, counter-screen for TGF-b inhibitors; 0.76% of 410,000 active; HepG2 CAGA-GFP viability, ATP luminescence, 18 h; AID 588856; Potency, µM (titrated, usually from 46.1 µM), for the others: at the top dose activity change, negative = cytotoxicity, usual class: cytotoxic
#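 HepG2 CAGA-GFP cells (1000/well, DMEM with 1% FBS) received compound, then TGF-beta at 500 pg/mL final, and were incubated 18 hours at 37 degrees C. Viability was read by CellTiter-Glo luminescence. Media-only wells were set as complete cell-killing and DMSO as no toxicity.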
# TGFb SMAD3 inh = blocks TGF-b signaling | 1.2% of 410,000 active | Potency, µM (doses to about 46.1 µM), inactives show top-dose activity, negative = inhibition, hits mostly inhibitors | HepG2 CAGA-GFP TGF-b/SMAD3 reporter, GFP fluorescence, 18 h; TGF-beta stimulated, 500 pg/mL final; also: % is scaled to controls: 0 for no effect and ±100 for the full control effect; nearly all actives have a fitted effect of over 65% in size
#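 Inhibition was scored as loss of TGF-beta-induced (500 pg/mL final, 18 hours, 37 degrees C) GFP in HEPG2 cells carrying a CAGA-GFP reporter, in DMEM with 1% FBS. Well GFP was summed per cell; Activity was normalised to unstimulated and stimulated DMSO wells, then concentration-response fitting.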
# RORg inh = blocks mouse ROR gamma transcriptional activity; P51450; Drosophila S2 Gal4-RORgamma UAS-luciferase reporter, 20 h; Potency, µM (highest dose often 53.6 µM), inactives show at the top dose activity change, negative = inhibition, actives largely listed as inhibitors; 5.4% of 310,000 active; AID 2551; also: % is scaled to controls: 0 for no effect and ±100 for the full control effect; nearly all actives have a fitted effect of over 60% in size
# Target sequence (P51450 whole entry, looked up, the tested form may be a part): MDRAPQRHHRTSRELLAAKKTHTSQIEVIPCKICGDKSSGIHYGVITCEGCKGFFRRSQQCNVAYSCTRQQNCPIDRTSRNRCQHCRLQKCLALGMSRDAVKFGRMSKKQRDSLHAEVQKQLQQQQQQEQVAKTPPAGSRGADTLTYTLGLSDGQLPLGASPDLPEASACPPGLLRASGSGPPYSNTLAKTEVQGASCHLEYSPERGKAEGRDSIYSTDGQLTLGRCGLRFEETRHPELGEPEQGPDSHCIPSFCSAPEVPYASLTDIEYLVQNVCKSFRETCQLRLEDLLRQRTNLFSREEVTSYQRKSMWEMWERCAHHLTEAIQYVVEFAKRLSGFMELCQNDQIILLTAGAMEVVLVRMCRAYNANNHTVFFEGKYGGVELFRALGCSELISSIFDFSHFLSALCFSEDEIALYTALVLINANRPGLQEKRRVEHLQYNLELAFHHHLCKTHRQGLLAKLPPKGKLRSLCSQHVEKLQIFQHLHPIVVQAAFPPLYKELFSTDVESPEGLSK
#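 Luciferase reporter read in Schneider cells carrying Gal4-RORγ (mouse) and UAS-Photinus luciferase; cells given compound 1 h before 700 uM copper sulfate induction, then incubated 20 h at ambient temperature.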
# Active calls of the source: *; i = inactive; ? = inconclusive; / = not tested or not shown; [ ] = another dose, or the depositor's remark. Only some compounds are listed: those with a hit (about 6.1% of all), similar ones and a draw of the others. Calls follow the shape of the dose curve; as a rule, active = well fitted curve in the direction sought with a large enough effect; inconclusive = small, poorly fitted or top-dose-only effect, or another doubt; inactive = no such curve, though single readings can be large; an effect the other way counts as inactive or inconclusive. Potency is read from the fitted curve at half-maximal effect.
SMILES,S2 tox,ATXN2 expr inh,Gal4-VP16 FLuc,HepG2 viability,TGFb SMAD3 inh,RORg inh
CCOC(=O)[C@@H](N)CS,/,/,-4%,/,/,3%[10 µM]
C/C(=N/NC(=O)c1cccs1)c1c(C)[nH]n(-c2nc3ccccc3s2)c1=O,i,?,2µM*,1µM*,-27%,1.4µM*
CCSc1nnc(NC(=O)C2Cc3ccccc3CN2S(=O)(=O)CC)s1 (centres undefined),i,1%,-93%,-38%,-8%,?
CC(C)CN(CCCNC(=O)c1cc(=O)[nH]c2ccc(S(=O)(=O)N3CCCCCC3)cc12)CC(C)C,i,8%,/,0%,0%,/
COc1ccccc1NC(=S)N/N=C1\CC(C)(C)Oc2ccc(O)cc21,?,-14%,?,-29%,-18%,?
Cc1ccc(S(=O)(=O)Cc2cc(F)c([N+](=O)[O-])cc2[N+](=O)[O-])cc1,?,?,6.3µM*,-101%,?,-41%
CCN(CC)S(=O)(=O)c1cccc(-c2n[nH]c(=S)n2/N=C/c2ccc(OC(F)F)cc2)c1,i,-5%,13µM*,0%,-11%,-37%
COc1ccc(C2CC(=O)N(C)c3ccccc3S2)cc1OC (centres undefined),?,133%,?,-3%,19%,7.9µM*
CC(C)C(=O)N1CCN(c2ccccc2NC(=O)c2ccc([N+](=O)[O-])o2)CC1,?,?,-28%,-91%,?,-44%
C[N+]1(CC(=O)c2ccccc2)CCc2ccccc2C1 (centres undefined),/,/,/,8%,10%,/
CCCC(=O)Nc1cccc(OCc2cc(=O)n3cccc(C)c3n2)c1,/,/,/,-25%,2%,/
COc1ccccc1Cc1c(-c2ccco2)nc2ccc(Cl)cn12,?,-8%,/,-96%,16µM*,/
CCN(CC)S(=O)(=O)c1ccc(NC(=O)CSc2cccc[n+]2[O-])cc1,i,3%,-4%,10µM*,13%,7%
CC(C)[n+]1ccn(C2=C([O-])c3ccccc3C(=O)/C2=N\S(=O)(=O)c2ccccc2)c1,i,-41%,?,-128%,20µM*,-38%
CCOC(=O)c1sc2nc(C)n(N)c(=O)c2c1C,i,17%,1%,12%,-1%,9%
CCOC(=O)Cc1c(C)nc2c(-c3ccccc3)c(C)[nH]n2c1=O,i,-6%,2%,0%,-3%,34%
CCN(CC)CCCNC(=O)c1cc(-c2ccc(Cl)c(Cl)c2)on1,?,?,-19%,16µM*,?,-42%
CCOC(=O)N1CCC(n2c(=O)[nH]c3cc(Cl)ccc32)CC1,i,?,/,/,/,/
COc1ccccc1NC(=O)CN1CCCN(S(=O)(=O)c2ccc(Br)cc2)CC1,?,-28%,/,-35%,?,/
Cc1ccc(N=Nc2ccc(O)c3ncccc23)cc1,?,13µM*,/,8%,?,0.056µM*
CCOC(=O)c1ccc(NC(=S)N2CCSC2c2ccc(Cl)cc2)cc1 (centres undefined),?,11%,?,-19%,3%,14µM*
CC(NCc1ccc2c(c1)n(C)c(=O)n2C)c1ccccc1 (centres undefined),i,-10%,/,-14%,-13%,/
N/N=C(/Cc1nc2ccccc2[nH]1)c1ccc([N+](=O)[O-])cc1,i,39%,?,-1%,-20%,14µM*
CC(C)(C)c1ccc(C(=O)C2CCCN(C(=O)c3ccccn3)C2)cc1 (centres undefined),i,-24%,14µM*,-30%,?,-41%
Cc1ccc(NC(=O)c2ccc(Cl)c(N3C(=O)C=CC3=O)c2)cc1,?,?,3.2µM*,-100%,?,7.9µM*
SMILES,S2 tox,ATXN2 expr inh,Gal4-VP16 FLuc,HepG2 viability,TGFb SMAD3 inh,RORg inh
CCOC(=O)c1c(NC(=S)N2CCCCC2)sc2c1CCN(C(=O)OCC)C2,i,?,0%,-61%,?,-40%
COc1cc(/C=N/n2c(C3CCCCC3)n[nH]c2=S)cc(OC)c1O,i,0%,-4%,-17%,0%,-31%
O=C(O)Cc1ccc2c(c1)C(=O)c1ccccc1CO2,i,11%,/,/,/,/
Cc1c(C(=O)Nc2cccc(C(F)(F)F)c2)oc2ccc(S(=O)(=O)N3CCC4(CC3)OCCO4)cc12,/,/,/,3%,0%,/
COc1ccc(N(C)S(=O)(=O)c2cccc(C(=O)Nc3nc4ccccc4[nH]3)c2)cc1,?,-29%,11µM*,10%,-18%,4µM*
Cc1cccc(Nc2c3c(nc4nncn24)CCC3)c1C,/,/,/,-7%,?,/
O=S1(=O)Nc2c(ccc3cccnc23)-c2ccccc21,?,3.5µM*,2.5µM*,-48%,1.3µM*,1.3µM*
COc1ccc(CNC(=S)Nc2ccc(OC)cc2)cc1,i,11%,?,-4%,25%,10µM*
O=C(O)c1cc(O)c2c(c1)[C@H]([C@H]1c3cc(C(=O)O)cc(O)c3C(=O)c3c(O[C@@H]4OC(CO)C(O)C(O)C4O)cccc31)c1cccc(O[C@@H]3OC(CO)C(O)C(O)C3O)c1C2=O (some centres undefined),/,/,-19%,/,/,-36%
O=S(=O)(Nc1nc2ccccc2nc1Nc1cccc(S(=O)(=O)N2CCCCC2)c1)c1ccccc1,?,?,13µM*,-40%,71%,?
Cc1onc(-c2ccccc2)c1C(=O)N/N=C/c1cc(Br)c(Br)o1,i,-27%,10µM*,-21%,?,7.1µM*
COc1cc(NC(=O)COCc2cc(-c3ccc4c(c3)OCO4)on2)cc(OC)c1,/,/,/,-6%,-8%,/
O=C(NN=Cc1c(O)ccc2ccccc12)c1ccc2c(c1)OCO2,i,3.2µM*,/,-81%,?,/
O=C1CC(Sc2ncccn2)C(=O)N1c1ccccc1C(F)(F)F (centres undefined),i,2%,7.1µM*,-2%,-1%,4.5µM*
CCCCCCN1C[C@H](O)[C@@H](n2cc(-c3ccc(F)cc3)nn2)C[C@@H]1c1ccccc1,18µM*,-33%,/,-102%,?,/
C[n+]1c(-c2ccccc2)cc2c(=Cc3ccccc3)c3ccccc3n21,/,9.5µM*,/,-24%,18µM*,/
O=C(NN=C(c1ccccc1)c1ccccn1)c1ccccc1,?,4µM*,/,-19%,?,/
CCN(C(=S)NC(=O)c1ccccc1Br)C1CCCCC1,?,-1%,2.8µM*,-8%,-22%,1µM*
S=C(N/N=C/c1ccc2ncccc2c1)Nc1cccnc1,?,?,?,-13%,-7%,4.5µM*

# Source: PubChem
